Screens from PubChem BioAssay.
Shown are actives, neighbours in structure and some others; about 4% of the full set was active somewhere.
KKLEB tox: CF airway cell cytotoxicity counter-screen | KKLEB CF airway cells viability, ATPlite luminescence, overnight; hits give low values; cells stimulated with P. aeruginosa culture filtrate | activity change (cytotoxicity), % at 5 µM | 360,000 tested, 0.36% active;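 active = corrected activity change at or below -50% at 5 µM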
TWEAK Fn14 block: inhibitors of TWEAK-Fn14 interaction signaling. TWEAK-stimulated Fn14 reporter cells, luciferase luminescence, 8 h. inhibition, % at 10 µM. 360,000 tested, 2% active. AID 1159606; in the data active = inhibition above about 50%
CF NFkB inh: blocks PAF-induced NF-kB reporter in cystic fibrosis cells; inhibition, % at 5 µM; 360,000 tested, 0.86% active; AID 588850; KKLEB NF-kB-GFP reporter, GFP fluorescence overnight;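 active = at least 50% inhibition at 5 µM, scaled per plate between neutral and stimulator controls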;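 also: PAF is a Pseudomonas aeruginosa culture filtrate used as stimulus; plate controls were PAF-stimulated DMSO wells for no effect and unstimulated DMSO wells for full effect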
TROY signal inh: blocks TROY-dependent signaling in reporter cells; Q293 LMP1-TROYcd NF-kB luciferase reporter, 4 h; inhibition, % at 10 µM; 360,000 tested, 0.98% active; AID 1347056;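 active = compounds whose plate-normalised and pattern-corrected inhibition of the luciferase reporter signal at the single screening dose is 50% or more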
Peg3 promoter: reduces Peg3 promoter-driven luciferase expression in HeLa; HeLa PEG-Prom luciferase reporter, luminescence, overnight; inhibition, % at 20 µM; 360,000 tested, 1.7% active;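 active = inhibition of at least 50% at 20 µM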
HIF-2a block: HIF-2a inhibition; 786-0 RCC cells HIF-2a reporter, luciferase luminescence, overnight; 360,000 tested, 0.72% active; inhibition, % at 18.8 µM;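 active = inhibition of the luminescence signal of 40% or more relative to plate controls, in a single-dose primary screen at 18.75 µM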
Starred values were filed as active, the others as inactive.

How did O=C(CNS(=O)(=O)c1ccc(Br)s1)N1CCC2(CC1)OCCO2 do in these assays?
KKLEB tox: 8.6; TWEAK Fn14 block: 7.3; CF NFkB inh: -15.7; TROY signal inh: -14.5; Peg3 promoter: -14.0; HIF-2a block: -28.0

What do the screens show for `Cc1ccsc1C(=O)C1CCCN(Cc2cccc(-n3cccn3)c2)C1` (stereo not given)?
KKLEB tox: 1.1; TWEAK Fn14 block: -11.1; CF NFkB inh: -1.3; TROY signal inh: 24.5; Peg3 promoter: 20.4; HIF-2a block: 11.4

What do the screens show for `O=C(c1ccco1)c1cn(Cc2ccccc2Cl)c2ccccc12`?
KKLEB tox: -9.1; TWEAK Fn14 block: -20.4; CF NFkB inh: 7.1; TROY signal inh: -8.0; Peg3 promoter: 12.8; HIF-2a block: -26.3

How did COc1cc(/C=C/c2nc3ccccc3c(=O)n2-c2cccc(O)c2)ccc1O do in these assays?
KKLEB tox: -4.4; TWEAK Fn14 block: 49.4; CF NFkB inh: -19.8; TROY signal inh: 11.7; Peg3 promoter: 46.7; HIF-2a block: 23.0

How did CCCCC12CNCC(C)(CNC1)C2=O do in these assays?
KKLEB tox: 4.0; TWEAK Fn14 block: -0.1; CF NFkB inh: 11.0; TROY signal inh: -1.4; Peg3 promoter: 11.6; HIF-2a block: 32.6

Results for CC12CC[C@H]3[C@@H](CCC4(O)C[C@H](O)CCC34/C=N/NC(=O)c3ccccc3F)C1(O)CCC2C1=CC(=O)OC1 (stereo not given in full) ?
KKLEB tox: 19.2; TWEAK Fn14 block: 95.4*; CF NFkB inh: -12.5; TROY signal inh: -12.8; Peg3 promoter: 27.9; HIF-2a block: -3.8

Results for CC(C)OS(C)(=O)=O ?
KKLEB tox: 4.5; TWEAK Fn14 block: -9.2; CF NFkB inh: -18.6; TROY signal inh: 13.7; Peg3 promoter: -1.9; HIF-2a block: 4.5

Results for CCCCn1c(NC(=O)c2ccc(Br)o2)c(C(=O)OCC)c2nc3ccccc3nc21 ?
KKLEB tox: -33.0; TWEAK Fn14 block: 70.5*; CF NFkB inh: 26.0; TROY signal inh: 59.2*; Peg3 promoter: 22.0; HIF-2a block: 20.1

How did O=C(c1ccc(Cl)cc1)C12CN3CN(CN(C3)C1)C2 do in these assays?
KKLEB tox: 8.7; TWEAK Fn14 block: 62.5*; CF NFkB inh: 12.2; Peg3 promoter: -4.2; HIF-2a block: 6.6

Results for O=C(c1cc(C(=O)NCc2ccccc2)c(=O)n(Cc2ccccc2)c1)c1cc(Br)ccc1O ?
KKLEB tox: -6.7; TWEAK Fn14 block: 51.1*; CF NFkB inh: 10.5; TROY signal inh: 23.7; Peg3 promoter: 48.3; HIF-2a block: 17.6

What do the screens show for `Cc1ccccc1-n1c(O)c(/C=N/NC(=O)c2ccccc2O)c(=O)[nH]c1=S`?
KKLEB tox: 17.4; TWEAK Fn14 block: 49.9; CF NFkB inh: -21.4; TROY signal inh: 39.7; Peg3 promoter: -2.1; HIF-2a block: -1.0

What do the screens show for `CCN(CC)c1ccc(N=Cc2c(O)n(CCc3ccc(OC)c(OC)c3)c(=O)[nH]c2=O)cc1`?
KKLEB tox: -6.2; TWEAK Fn14 block: 51.8*; CF NFkB inh: 3.4; TROY signal inh: 37.5; Peg3 promoter: 68.6*; HIF-2a block: 5.7

What do the screens show for `C[C@]12CC[C@H](O)CC1=CCC1C2CC[C@]2(C)C(=O)[C@H](Br)CC12` (stereo not given in full)?
KKLEB tox: -12.4; TWEAK Fn14 block: 23.4; CF NFkB inh: 35.6; TROY signal inh: 7.1; Peg3 promoter: 6.2; HIF-2a block: 10.2

Results for C#C[C@]1(O)CC[C@H]2[C@@H]3CCC4=Cc5nc6nc7ccccc7n6cc5C[C@]4(C)[C@H]3CC[C@@]21C ?
KKLEB tox: 25.6; TWEAK Fn14 block: -35.2; CF NFkB inh: -21.9; TROY signal inh: -16.5; Peg3 promoter: 66.5*; HIF-2a block: 21.5

Results for CC(Cc1ccccc1)N1Cc2ccccc2C1 (stereo not given) ?
KKLEB tox: -14.2; TWEAK Fn14 block: -3.6; CF NFkB inh: -9.1; TROY signal inh: -0.9; Peg3 promoter: -17.3; HIF-2a block: -39.9
